Rows were chosen to be rich in hits. Some 19% of all compounds tested hit in one or more screens of this group.
HT1080 IDH1KD tx: kills HT-1080 cells with IDH1 knockdown; HT-1080 IDH1 knockdown viability, ATP luminescence, 48 h; Potency, µM (top dose mostly 46.1 µM), without a hit: top-dose activity, negative = toxicity, most hits filed as cytotoxic; hit rate 2% among 360,000; AID 686971;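 also: potency is read from the fitted curve at half-maximal effect; 0% = DMSO wells and -100% = cell-free medium wells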
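In this qHTS, HT-1080 cells depleted of IDH1 are exposed for 48 h at 37 °C to compound titrations. Toxicity is scored from CellTiter-Glo luminescence, with DMSO as full viability and medium alone as none.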
HT1080NT lethal: kills 2HG-producing HT-1080-NT fibrosarcoma cells; Potency, µM (top dose mostly 46.1 µM), inactives show at the top dose activity, negative = less viability, actives largely listed as cytotoxic; HT-1080-NT fibrosarcoma viability, CellTiter-Glo ATP luminescence, 48 h; hit rate 1.6% among 360,000;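 also: NT is the 2HG producing partner of a matched IDH1 knockdown line; potency is read from the fitted curve at half-maximal effect; 0% = DMSO-treated cells and -100% = media-only wells without cells; nearly all actives have a fitted effect of over 55% in size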
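Luminescent CellTiter-Glo readout after 48 hours of compound exposure at 37 degrees C defined viability of HT-1080-NT cells. Activity was normalized to DMSO wells and cell-free media wells; concentration-response curves were fitted and assigned curve classes.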
DT40 TDP1 CPT: DT40-hTDP1 cell growth loss with CPT; chicken DT40 Tdp1-/-;hTDP1 cells + 20 nM CPT, ATP luminescence, 48 h; Potency, µM (highest dose often 46.2 µM), for inactives: at the highest dose activity change, negative = growth inhibition, actives largely listed as inhibitors; hit rate 12% among 420,000; also: potency is read from the fitted curve at half-maximal effect; nearly all actives have a fitted effect of over 55% in size
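Chicken DT40 Tdp1-/- cells complemented with human TDP1, 400 cells/well, exposed to compounds plus 20 nM camptothecin for at least 48 h at 37 C; viability read as ATP content by CellTiter-Glo luminescence.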
IL1B secr inh: inflammasome signaling inhibition, IL-1 beta readout; THP-1 LPS/ATP IL-1B secretion, AlphaLISA, 16 h; hits give low values; activity change, % at 57.5 µM; hit rate 4.7% among 360,000; in the data active = activity change below about -50%; inconclusive = mostly about -30% to -49%
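Secreted IL-1B measured by AlphaLISA bead assay after 16 h compound exposure of THP-1 cells; compounds (final up to 57.5 uM) added 1 h before LPS (250 ng/mL) and ATP (1.25 mM) stimulation; lower signal means less secretion.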
TDP1 cell noCPT: qHTS for Inhibitors of human tyrosyl-DNA phosphodiesterase 1 (TDP1): qHTS in cells in absence of CPT; AID 686978, 2013; DT40 Tdp1-/- hTDP1 cells, no CPT, ATP luminescence, 48 h; Potency, µM (highest dose often 46.2 µM), without a hit: at the highest dose activity change, negative = growth inhibition, usual class: inhibitors; hit rate 15% among 420,000; also: potency is read from the fitted curve at half-maximal effect; nearly all actives have a fitted effect of over 55% in size
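Readout: luminescence from CellTiter-Glo after 30 min in the dark at RT. Cells: DT40 Tdp1-/- with stable hTDP1, 400/well. Exposure: compounds alone, ≥48 hr, 37 °C.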
Active calls of the source: *; ? = inconclusive; . = no result shown; [ ] = another dose, or the depositor's remark. Unless noted, calls follow the shape of the dose curve; as a rule, active = well fitted curve in the direction sought with a large enough effect; inconclusive = small, poorly fitted or top-dose-only effect, or another doubt; inactive = no such curve, though single readings can be large; an effect the other way counts as inactive or inconclusive. Unless noted, % is scaled to controls: 0 for no effect and ±100 for the full control effect.

SMILES	HT1080 IDH1KD tx	HT1080NT lethal	DT40 TDP1 CPT	IL1B secr inh	TDP1 cell noCPT
O=C(CN(c1ccc(F)cc1)S(=O)(=O)c1ccccc1)NCc1ccco1	3%	0%	-24%	-8	?
O=C(Cn1c2ccccc2c(=O)c2cc([N+](=O)[O-])ccc21)Nc1ccccc1Cl	6%	0%	?	8	13µM*
COc1cc(OC)c(C(=O)O/N=C(\N)c2cccc(C)c2)cc1OC	?	?	21µM*	-15	?
COc1ccc(-c2nnc(SCC(=O)NCCC(C)C)nc2-c2ccc(OC)c(OC)c2)cc1OC	-14%	-1%	?	?	?
COc1ccc2cc(CCOC3CCCCO3)ncc2c1 (stereo unspecified)	2%	4%	-26%	1	?
COC(=O)Nc1nc(-c2ccccc2)c(C(=O)c2ccccc2)s1	?	?	0.82µM*	33	0.65µM*
CC(C)c1onc(C(=O)NCc2ccc(Cl)cc2)c1[N+](=O)[O-]	3%	-2%	?	-25	?
O=C(NCc1ccccc1CN1CCCC1)c1cc2ccccc2o1	-3%	-1%[9.24 µM]	-18%	?	-1%
CC1C(=O)C(C)C(c2ccc([N+](=O)[O-])cc2)NC1c1ccc([N+](=O)[O-])cc1 (stereo unspecified)	-18%	0%	?	-8	18µM*
CC1=C(C(=O)Nc2cccc(C(F)(F)F)c2)C2(CCCCCC2)OC1=O	.	.	16µM*	.	?
COc1cccc(Cn2c(Oc3cccc(C)c3)nc3c2c(=O)n(C)c(=O)n3C)c1	?	?	21µM*	-16	23µM*
COc1ccc2c(c1OC)C(Cc1ccccc1)N1CCc3cc4c(cc3C1=C2)OCO4 (stereo unspecified)	.	.	3µM*	.	3.8µM*
S=C(c1ccc(-c2ccc(Cl)cc2)o1)N1CCCCC1	-21%	?	?	-52*	?
COc1ccc(NC(=O)CN2CCN(Cc3ccccc3)CC2)cc1	8%	5%	7%	3	-1%
CC(=O)CCc1c(C)c2cccc(C)c2[nH]c1=O	-6%	?	18µM*	-15	?
COc1ccc(COC(=O)C2=C(C)NC(=O)NC2c2ccc(F)cc2)cc1 (stereo unspecified)	-18%	-27%	?	-52*	?
Cc1ccc(S(=O)(=O)Nc2ccc(S(=O)(=O)Nc3ncccn3)cc2)cc1	4%	0%	-2%	19	-19%
CC1CC(C)CN(CCCNC(=O)CCC(=O)N2CCOc3ccccc32)C1 (stereo unspecified)	-1%	3%	14%	-24	5%
Cc1cc(C)cc(N(CC(=O)NCCSCc2ccccc2)S(C)(=O)=O)c1	-28%	-10%	-26%	-28	-23%
CN(C)CCCN(C(=O)c1cc(Cl)sc1Cl)c1nc2cc3c(cc2s1)OCO3	?	?	-41%	?	-25%
Cc1ccc(-n2cc(CNCCc3cscn3)c(-c3ccc(F)cc3)n2)cc1	21µM*	21µM*	?	-94*	23µM*
CC(=O)c1ccc(N2CCN(S(=O)(=O)c3cccc(S(=O)(=O)N4CCOCC4)c3)CC2)cc1	12%	4%	?	-5	?
Cc1nc(NCCc2ccccc2)sc1C(=O)N(C)C	4%	16%	-21%	3	?
CC1CCN(S(=O)(=O)c2ccc3c(c2)N(CC(=O)NCCCN2CCCCC2)C(=O)CS3)CC1	13%	16%	-23%	?	-2%
COC(=O)C1C(=O)C2=C(CC1C)NC(C)=C(C(=O)OCCOc1ccccc1)C2c1ccc(C)o1 (stereo unspecified)	-2%	2%	23µM*	0	16µM*
SMILES	HT1080 IDH1KD tx	HT1080NT lethal	DT40 TDP1 CPT	IL1B secr inh	TDP1 cell noCPT
COc1cccc(CN2CCN(c3ccc(F)cc3)C2=O)c1	-16%	-8%	-17%	-51*	?
CC(NC(=S)NC(=O)c1cccs1)c1ccccc1 (stereo unspecified)	-21%	-3%	-6%	?	18µM*
Cc1ccc(C)c(S(=O)(=O)N(C)C2CCS(=O)(=O)C2)c1 (stereo unspecified)	-2%	1%	2%	5	-13%
COc1cc(C(=O)Nc2ccc(Br)cc2C(=O)c2cc(OC)c(OC)c(OC)c2)cc(OC)c1OC	?	?	13µM*	29	3.7µM*
COc1ccc(C(=O)N2CCC[C@@]3(CCN(c4ccccn4)C3)C2)cc1	.	.	-4%	.	-28%
CC(C)Cn1c(SCc2nc3ccccc3c(=O)[nH]2)nc2ccccc2c1=O	-9%	5%	?	6	?
Cc1cccc(Nc2nnc(SCc3cc(=O)n4cc(C)ccc4n3)s2)c1	-18%	-11%	23µM*	-2	23µM*
Cc1cc2c(c(-c3cnccn3)c1)OC(CNC(=O)C1CCCN(C)C1)C2 (stereo unspecified)	.	.	29%[9.04 µM]	.	-20%
CC1(C)CC(=O)C(CS(=O)(=O)c2ccccc2)=C(Cl)C1	3%	-1%	5.2µM*	-19	2.9µM*
CCOC(=O)C1(CCOc2ccccc2)CCN(Cc2ccccc2O)CC1	-8%	-16%	?	6	?
Cc1ccc(CNC(=O)C(CC(C)C)OC(=O)c2ccco2)cc1 (stereo unspecified)	-2%	0%	2%	-2	-19%
CCc1nc2c(OCCOc3ccc(F)cc3)cccn2c1N(C)C(=O)c1ccco1	-17%	-17%	21µM*	?	16µM*
COc1ccc(-c2c3c(nc4sc(C(=O)Nc5ccc(Cl)cc5)c(N)c24)CC(C)(C)CC3=O)cc1	.	.	16µM*	.	8.2µM*
COc1ccc(C2C(C(=O)NCc3ccccn3)CCC(=O)N2c2cc(OC)c(OC)c(OC)c2)cc1 (stereo unspecified)	5%	?	28%	24	-15%
O=C(CCC(=O)N1CCOc2ccccc21)NCc1cccs1	.	.	-21%	.	5%
O=C(Nc1ccc(Br)cc1)c1ccc(F)c(S(=O)(=O)N2CCN(c3ccccn3)CC2)c1	1%	-5%	?	26	7.3µM*
CCCNC(=O)C1(C)CCCN(C(=O)c2cc(C(C)(C)C)nn2C)C1 (stereo unspecified)	23%	17%	-17%	-15	-17%
Clc1ncnc2scc(C3COc4ccccc4O3)c12 (stereo unspecified)	-17%	-12%	?	-55*	16µM*
Cc1ccnc(Nc2nc(-c3ccc(O)cc3)cs2)c1	-28%	-18%	1%	-21	-27%
Cc1cccc(NC(=O)CC2C(=O)OCCN2Cc2ccccc2)c1 (stereo unspecified)	.	.	-24%	.	-26%

Screens as filed in PubChem.
